Test results published in the supplement of paper PMC6555819.

How the values were obtained:
Experiment in all cases: PBM binding z-score (relative to random genomic background probes); higher = stronger binding; sequences stand for … in GC…GCGATTGACAGCGTAGAATGAAGG
[1] = test system: FXR:RXRa (NR concentration 270 nM, RXRa partner concentration 90 nM)
Procedure, shortened: (§1)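 Binding buffer was PBS pH 7.4 with 2% milk, 0.02% Triton X-100, 1 mM DTT, 0.2 mg/mL BSA and 0.4 mg/ml salmon testes DNA. In it, ligand-free nuclear receptor dimers were incubated 1 h on custom Agilent 4×180K protein-binding microarrays carrying double-stranded probes. Antibodies against each partner (one per run) detected binding, and z-scores were calculated against random background probes after regression normalization of scanned fluorescence.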

[2] = test system: LXRa:RXRa (NR concentration 270 nM, RXRa partner concentration 90 nM)
Procedure, shortened: as §1

[3] = test system: LXRa homodimer (NR concentration 270 nM)
Procedure, shortened: as §1

[4] = test system: LXRb:RXRa (NR concentration 270 nM, RXRa partner concentration 90 nM)
Procedure, shortened: as §1

[5] = test system: LXRb homodimer (NR concentration 270 nM)
Procedure, shortened: as §1

[6] = test system: PPARa:RXRa (NR concentration 270 nM, RXRa partner concentration 90 nM)
Procedure, shortened: as §1

[7] = test system: PPARg:RXRa (NR concentration 180 nM, RXRa partner concentration 90 nM)
Procedure, shortened: as §1

[8] = test system: PPARg:RXRa 270nM:90nM, anti-RXR (NR concentration 270 nM, RXRa partner concentration 90 nM)
Procedure, shortened: as §1

[9] = test system: PPARg:RXRa 30nM:10nM, anti-RXR (NR concentration 30 nM, RXRa partner concentration 10 nM)
Procedure, shortened: as §1

[10] = test system: PPARg:RXRa 90nM:30nM, anti-RXR (NR concentration 90 nM, RXRa partner concentration 30 nM)
Procedure, shortened: as §1

[11] = test system: PPARg:RXRa DBDmut IVT, anti-RXR (DBD mutation: RXRa K156A/R161A, NR concentration 270 nM, RXRa partner concentration 90 nM)
Procedure, shortened: as §1

[12] = test system: PPARg:RXRa IVT, anti-PPARg (NR concentration 270 nM, RXRa partner concentration 90 nM)
Procedure, shortened: as §1

[13] = test system: PPARg DBDmut:RXRa IVT, anti-PPARg (DBD mutation: PPARg1 K132A/R137A, NR concentration 270 nM, RXRa partner concentration 90 nM)
Procedure, shortened: as §1

[14] = test system: PPARg DBDmut IVT, anti-PPARg (DBD mutation: PPARg1 K132A/R137A, NR concentration 270 nM)
Procedure, shortened: as §1

[15] = test system: PPARg homodimer (NR concentration 180 nM)
Procedure, shortened: as §1

[16] = test system: PXR:RXRa (NR concentration 270 nM, RXRa partner concentration 90 nM)
Procedure, shortened: as §1

[17] = test system: PXR homodimer (NR concentration 270 nM)
Procedure, shortened: as §1

[18] = test system: RARa:RXR (NR concentration 270 nM, RXRa partner concentration 90 nM)
Procedure, shortened: as §1

[19] = test system: RARa homodimer (NR concentration 270 nM)
Procedure, shortened: as §1

[20] = test system: RARb:RXRa (NR concentration 270 nM, RXRa partner concentration 90 nM)
Procedure, shortened: as §1

ACTATTAGTTCAGACGAGGGCAACCGATAGGTTG
PBM binding z-score [1]: 1.07
PBM binding z-score [2]: 1.31
PBM binding z-score [3]: 0.305
PBM binding z-score [4]: 0.453
PBM binding z-score [5]: 0.271
PBM binding z-score [6]: 0.817
PBM binding z-score [7]: 0.621
PBM binding z-score [8]: 0.191
PBM binding z-score [9]: -0.0108
PBM binding z-score [10]: 0.00845
PBM binding z-score [11]: 0.264
PBM binding z-score [12]: 0.891
PBM binding z-score [13]: 0.625
PBM binding z-score [14]: 0.802
PBM binding z-score [15]: 0.783
PBM binding z-score [16]: 3.92
PBM binding z-score [17]: 2.04
PBM binding z-score [18]: 0.878
PBM binding z-score [19]: 0.72
PBM binding z-score [20]: 2.1

CCGACTGGGGCCAGGTTACCATAACGCACAGCCA
PBM binding z-score [1]: 0.0157
PBM binding z-score [2]: -0.087
PBM binding z-score [3]: -0.139
PBM binding z-score [4]: 0.152
PBM binding z-score [5]: -0.749
PBM binding z-score [6]: 0.188
PBM binding z-score [7]: 0.629
PBM binding z-score [8]: 0.301
PBM binding z-score [9]: -0.675
PBM binding z-score [10]: -0.256
PBM binding z-score [11]: -0.238
PBM binding z-score [12]: -0.22
PBM binding z-score [13]: -1.52
PBM binding z-score [14]: -1.47
PBM binding z-score [15]: 0.249
PBM binding z-score [16]: -0.136
PBM binding z-score [17]: -0.0661
PBM binding z-score [18]: 0.176
PBM binding z-score [19]: -0.0137
PBM binding z-score [20]: 0.996

CCCCGGAGGACAACAGGAGGTCAGAGCTGCCAGA
PBM binding z-score [1]: 1.51
PBM binding z-score [2]: 2.55
PBM binding z-score [3]: 2.5
PBM binding z-score [4]: 1.75
PBM binding z-score [5]: -0.479
PBM binding z-score [6]: 2.24
PBM binding z-score [7]: 0.602
PBM binding z-score [8]: 0.469
PBM binding z-score [9]: -0.809
PBM binding z-score [10]: -0.262
PBM binding z-score [11]: -0.654
PBM binding z-score [12]: 0.373
PBM binding z-score [13]: -1.55
PBM binding z-score [14]: -1.4
PBM binding z-score [15]: 2.15
PBM binding z-score [16]: 2.19
PBM binding z-score [17]: 0.777
PBM binding z-score [18]: 2.7
PBM binding z-score [19]: 0.677
PBM binding z-score [20]: 2.86

TAGCCTAGGTCATGGTCCAGTATACCACGCGAAC
PBM binding z-score [1]: 3.98
PBM binding z-score [2]: 3.17
PBM binding z-score [3]: 0.367
PBM binding z-score [4]: 2.57
PBM binding z-score [5]: -0.0302
PBM binding z-score [6]: 3.96
PBM binding z-score [7]: 3.3
PBM binding z-score [8]: 3.12
PBM binding z-score [9]: 0.835
PBM binding z-score [10]: 1.94
PBM binding z-score [11]: 2
PBM binding z-score [12]: 3.39
PBM binding z-score [13]: 0.0262
PBM binding z-score [14]: -0.185
PBM binding z-score [15]: 0.886
PBM binding z-score [16]: 1.64
PBM binding z-score [17]: -0.02
PBM binding z-score [18]: 2.35
PBM binding z-score [19]: -0.386
PBM binding z-score [20]: 3.78

AGAATGAGGTTACGAAAGATCAGGGAAACGCTTG
PBM binding z-score [1]: 2.59
PBM binding z-score [2]: 4.99
PBM binding z-score [3]: -0.188
PBM binding z-score [4]: 2.46
PBM binding z-score [5]: -0.578
PBM binding z-score [6]: 3.68
PBM binding z-score [7]: 2.95
PBM binding z-score [8]: 2.84
PBM binding z-score [9]: 1.04
PBM binding z-score [10]: 2.02
PBM binding z-score [11]: 4.25
PBM binding z-score [12]: 3.64
PBM binding z-score [13]: 0.808
PBM binding z-score [14]: 0.386
PBM binding z-score [15]: 0.0598
PBM binding z-score [16]: 1.44
PBM binding z-score [17]: -0.57
PBM binding z-score [18]: 2.32
PBM binding z-score [19]: -0.313
PBM binding z-score [20]: 2.21

CGTCAAAGTTCAACAAAGGTAACGTAAAGCACGC
PBM binding z-score [1]: 7.15
PBM binding z-score [2]: 6.13
PBM binding z-score [3]: 3.38
PBM binding z-score [4]: 3.9
PBM binding z-score [5]: 1.98
PBM binding z-score [6]: 4.83
PBM binding z-score [7]: 5.08
PBM binding z-score [8]: 5.42
PBM binding z-score [9]: 2.27
PBM binding z-score [10]: 4.23
PBM binding z-score [11]: 0.464
PBM binding z-score [12]: 2.37
PBM binding z-score [13]: 1.21
PBM binding z-score [14]: 0.778
PBM binding z-score [15]: 3.04
PBM binding z-score [16]: 5.18
PBM binding z-score [17]: 3.03
PBM binding z-score [18]: 4.08
PBM binding z-score [19]: 1.53
PBM binding z-score [20]: 5.32

GCTGCTAGGTCAGGTTGGTCAGCTGACGGGTACG
PBM binding z-score [1]: 1.19
PBM binding z-score [2]: 0.902
PBM binding z-score [3]: -0.423
PBM binding z-score [4]: 0.356
PBM binding z-score [5]: -0.106
PBM binding z-score [6]: 1.26
PBM binding z-score [7]: 0.207
PBM binding z-score [8]: 1.04
PBM binding z-score [9]: -0.528
PBM binding z-score [10]: 0.514
PBM binding z-score [11]: 2.92
PBM binding z-score [12]: 2.16
PBM binding z-score [13]: 0.00411
PBM binding z-score [14]: -0.207
PBM binding z-score [15]: 1.24
PBM binding z-score [16]: 0.407
PBM binding z-score [17]: -0.471
PBM binding z-score [18]: 0.946
PBM binding z-score [19]: -0.516
PBM binding z-score [20]: 3.17
